GPR151 ag = activates the human receptor GPR151 | hit rate 1% among 650,000 | activation, % at 11.2 µM | Q8TDV0 | PathHunter beta-arrestin GPR151 cells, luminescence; in the data active = activation above about 4.9%;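 also: 0% = median of compound wells and 100% = cells with positive control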
TEAD-YAP inh = TEAD-YAP interaction inhibition | HEK-TIYL cells, TEAD-Gal4/YAP UAS-luciferase luminescence | inhibition, % at 9.12 µM | hit rate 1.4% among 640,000; in the data active = inhibition above about 32%;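 also: 0% = median of test compound wells and 100% = reference inhibitor wells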
MITF inh = blocks human microphthalmia-associated transcription factor. AlphaScreen MITF homodimerization, bead proximity signal. inhibition, % at 2.6 µM. hit rate 0.91% among 650,000; in the data active = inhibition above about 50%;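 also: 0% = vehicle wells with protein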
FBW7 act = human FBW7 E3 ligase activation, primary screen | Q969H0 | AlphaScreen FBW7–phospho-cyclin E peptide binding, activator screen | normalized activity (activation), % at 26.1 µM | hit rate 0.13% among 650,000; in the data active = normalized activity above about 1.9%;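 also: purified mutant Fbw7 with reduced substrate affinity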
Target sequence (Q969H0 whole entry, looked up): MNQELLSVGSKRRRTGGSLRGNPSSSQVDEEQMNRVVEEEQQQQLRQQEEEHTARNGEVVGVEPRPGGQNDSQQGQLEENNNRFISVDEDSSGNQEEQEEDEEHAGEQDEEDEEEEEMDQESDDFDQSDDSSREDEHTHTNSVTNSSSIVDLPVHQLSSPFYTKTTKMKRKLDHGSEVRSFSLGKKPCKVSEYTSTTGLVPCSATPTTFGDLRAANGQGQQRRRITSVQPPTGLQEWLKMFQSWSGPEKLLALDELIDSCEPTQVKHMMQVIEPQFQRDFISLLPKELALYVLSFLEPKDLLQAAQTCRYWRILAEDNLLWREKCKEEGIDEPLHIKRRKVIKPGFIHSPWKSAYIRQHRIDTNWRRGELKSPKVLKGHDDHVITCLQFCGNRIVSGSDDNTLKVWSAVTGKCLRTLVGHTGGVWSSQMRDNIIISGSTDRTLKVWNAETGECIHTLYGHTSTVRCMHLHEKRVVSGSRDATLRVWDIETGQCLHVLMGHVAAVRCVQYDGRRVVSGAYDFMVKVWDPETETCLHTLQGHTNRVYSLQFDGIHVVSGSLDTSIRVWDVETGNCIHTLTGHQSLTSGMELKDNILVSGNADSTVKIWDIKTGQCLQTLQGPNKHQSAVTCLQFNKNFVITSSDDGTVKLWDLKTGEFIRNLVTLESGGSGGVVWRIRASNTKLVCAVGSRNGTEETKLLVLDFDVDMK
GPR151 conf act = human GPR151 activation, confirmation screen; AID 1508609; 6,700 tested, under 10 active; shares compounds with GPR151 ag; GPR151 PathHunter beta-arrestin cells, luminescence, 90 min; % of EA-reagent control over plate median; activation, % at 11.2 µM;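 active = mean percent activation across replicates above the confirmation screen cutoff of 4.91%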
GPR119 ag = GPR119 activation, counter-screen for GPR151 activators | shares compounds with GPR151 ag | GPR119 PathHunter beta-arrestin cells, luminescence, 90 min; 0 = compound-well median, 100 = enzyme-acceptor control | activation, % at 11.2 µM | hit rate 0.3% among 6,700;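 active = mean percent activation in the counterscreen above 29.09%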;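 also: counterscreen on off-target GPR119 to flag nonselective hits from the GPR151 activator screen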
The depositor's hits bear a star; · = not tested or not shown; ! = repeats disagree. A selection: hits, their analogues and other compounds. The true share with any hit is near 3.5%.

SMILES	GPR151 ag	TEAD-YAP inh	MITF inh	FBW7 act	GPR151 conf act	GPR119 ag
O=S(=O)(Nc1ccccc1F)c1cccc(S(=O)(=O)c2ccccc2)c1	5.3*	3.3	10.9	-0.1	0.3	5.5
CCOc1cc(/C=N/O)cc(I)c1OCC(=O)O	-0.2	-5.6	-9.3	0.1	·	·
OC(CNc1ccccc1)CN1c2ccccc2Sc2ccccc21 (stereo not drawn)	-0.1	0.4	9.1	0.5	·	·
O=C(CS(=O)CC(=O)Nc1ccc2c(c1)OCCO2)Nc1ccc(F)cc1 (stereo not drawn)	0.5	-2.1	-3.1	0.0	·	·
CCCCC(=O)Nc1nnc(-c2cccc([N+](=O)[O-])c2)s1	-1.3	-5.8	-9.3	-0.1	·	·
CCOC(=O)C1(CC2CCCCO2)CCN(CCCSC)CC1 (stereo not drawn)	6.6*	-2.5	-0.3	0.0	0.4	-9.2
CSc1ccccc1C(=O)Nc1nc(-c2ccc(C#N)cc2)cs1	2.8	-2.3	-7.2	-0.1	·	·
O=C(C1CCCCC1)N1CCC(c2nc3ccccc3[nH]2)CC1	5.8*	-3.7	4.5	0.2	0.6	8.8
COc1ccccc1CNC(=O)c1sc2nc(C)nc(N3CCCCC3)c2c1C	5.2*	-7.7	4.6	-0.1	0.4	1.3
CCOC(=O)c1ccc2c(c1)sc(=NC(=O)C(C)(C)C)n2C	6.5*	61.1*	-16.2	0.0	0.0	0.2
COC(=O)c1ccccc1NC(=O)Nc1nnc(N2CC(C)CC(C)C2)s1 (stereo not drawn)	6.6*	3.2	10.6	0.2	-0.5	-6.9
Cc1ccc(NC(=O)c2ccc(CNc3c(N4CCCC4)c(=O)c3=O)cc2)cc1C	0.3	-6.4	-10.1	-0.1	·	·
CCN1CCN(C(=O)c2nc(-c3cccc(F)c3)n3c2CCCCC3)CC1	5.5*	8.6	2.4	-0.1	1.0	3.0
CCCCCOC(=O)CSc1nc(N)c2c3c(sc2n1)CCCC3	-1.1	-5.1	0.8	-0.1	·	·
COc1cccc(CN2CCN(Cc3cn(C)nc3C)CC2CCO)c1 (stereo not drawn)	5.8*	7.2	9.0	0.1	-0.6	-14.2
N#CCSc1nc2cc(C(=O)N3CCN(c4ccccc4)CC3)ccc2c(=O)n1C1CCCCC1	11.1*	-4.4	-11.1	-0.2	0.7	7.7
Cc1ccc(C(=O)N2CCN(C=O)CC2)c(Cl)c1	6.5*	4.0	16.2	0.4	-0.1	-4.3
CCOC(=O)c1sc2nc(N)c(C#N)c(-c3ccc(OCC)cc3)c2c1N	0.3	-11.1	23.9	0.3	·	·
CC(=O)c1cccc(OCCCN2CCCCC2)c1	1.0	0.4	32.0	-0.1	·	·
COc1ccc(-n2ncc3c(Nc4ccc(C)cc4C)ncnc32)cc1	-0.5	-29.9	6.3	0.0	·	·
CCn1c(=O)c(C(=O)NNC(=O)c2ccc([N+](=O)[O-])cc2)c(O)c2ccccc21	20.5*	0.5	7.0	-0.1	-0.1	-5.6
O=c1[nH]c2ccc(S(=O)(=O)NCc3ccco3)cc2o1	6.0*	-3.1	-2.0	-0.1	0.1	4.5
c1ccc(-c2cnc3ccc(NCc4ccc5c(c4)OCO5)nn23)cc1	0.2	3.7	2.2	-0.3	·	·
O=C(Nc1ccc(O)c(-c2nc3ccccc3o2)c1)c1cccc2ccccc12	0.3	2.3	-18.7	0.0	·	·
CCOc1ccc(Cl)cc1S(=O)(=O)NC(C)c1ccccc1 (stereo not drawn)	5.1*	-8.9	-6.3	0.1	-0.3	5.2
SMILES	GPR151 ag	TEAD-YAP inh	MITF inh	FBW7 act	GPR151 conf act	GPR119 ag
Cc1ccc(C(=O)NC(=S)NCC(=O)c2ccccc2)cc1	2.7	-17.5	-8.1	0.0	·	·
Cc1ccc(-c2csc3nc4c5ccccc5c(NCCOCCO)nn4c(=O)c23)cc1	8.4*	-0.4	7.0	1.0	1.4	2.1
CCOc1ccc(-n2c(N)c(C(=O)Nc3ccccc3C)sc2=S)cc1	-0.3	7.2	12.7	0.1	·	·
COc1ccc(-c2cncc(-c3cc(Nc4ncccn4)nc(C)n3)c2)cc1	6.9*	-1.1	2.7	-0.2	-0.5	0.4
O=c1cc(-c2ccccc2[N+](=O)[O-])nc(-c2ccco2)o1	7.3*	-1.2	-3.7	-0.1	-0.5	-2.1
COc1cc2c(cc1OC)C(C(=O)O)C(c1ccccc1O)N(C)C2=O (stereo not drawn)	-0.2	-2.1	-0.5	0.1	·	·
C#CCOC(=O)CCCNc1ccc([N+](=O)[O-])cc1[N+](=O)[O-]	5.6*	0.8	14.7	0.1	-0.7	7.1
CCc1nn(CC(=O)Nc2cc(C)on2)c(=N)s1	1.5	-3.1	-4.0	-0.1	·	·
COc1ccc(C(=O)N2c3ccccc3CC2C)cc1OC (stereo not drawn)	6.4*	-0.5	-0.6	-0.1	-0.2	-0.2
CCCCOC(=O)c1cccc(NC(=S)NC(=O)c2cc(OC)c(OC)c(OC)c2)c1	5.1*	-8.3	6.0	-0.1	0.0	0.1
CCC[C@@H]1NC(=O)[C@H]2CN(Cc3ccc(C)s3)CCN2C1=O	0.4	8.2	0.1	0.0	·	·
CCN(CCN(C)C)Cc1ccc(NC(C)=O)cc1	-0.5	8.9	46.5	0.0	·	·
CCOC(=O)N1CCc2c(sc3c2C(=O)NC(c2cccc(Br)c2)N3)C1 (stereo not drawn)	0.1	2.8	9.7	-0.1	·	·
c1ccc(-c2ccccc2OCCCCN2CCNCC2)cc1	-1.7	-2.8	49.4	-0.6	·	·
COc1cc(C(=O)n2nc(N)c3cc4ccc(C)cc4nc32)cc(OC)c1OC	7.8*	41.0*	1.9	-0.1	1.4	11.0
CCC(C)CNC(=O)C1CCN(C2CCN(Cc3cccc(C)n3)CC2)CC1 (stereo not drawn)	2.9	7.3	-5.6	0.8	·	·
COC(=O)c1ccc(/C=N/NS(=O)(=O)c2cc(C)ccc2C)cc1	5.9*	11.4	-8.5	-0.1	-1.2	-9.0
N#Cc1ccc(COC(=O)c2ccccn2)cc1	5.0*	7.3	27.8	-0.1	-0.2	-5.3
COc1ccc(OCCn2c(-c3ccc(Cl)cc3)nc3ccccc3c2=O)cc1	-1.1	-10.3	-2.9	0.0	·	·
Cc1nc(N2CCN(C)CC2)c2c(C)c(C(=O)N3CCC(Cc4ccccc4)CC3)sc2n1	7.1*	3.5	10.9	0.0	-0.8	-9.3
CN(c1cccc(NS(=O)(=O)c2ccc(Br)s2)c1)S(C)(=O)=O	-1.0	8.7	0.5	0.0	·	·
CCOc1ccc(NC(=O)N2CCC(Cn3cnc4cc(C)c(C)cc43)CC2)cc1	5.8*	9.5	6.9	-0.2	0.9	4.2

High-throughput results from PubChem BioAssay.
